Assay outcomes: PubChem, National Center for Advancing Translational Sciences (NCATS)
An excerpt weighted towards active compounds, which were near 4.2% of everything screened.
uPA generation: inhibitors of cell surface uPA generation. cell surface uPA generation assay, qHTS. Potency, µM (highest dose often 38.3 µM), hits mostly inhibitors. 0.31% of 330,000 active; active means well fitted inhibition curve with a large enough effect; inconclusive means small, poorly fitted or top-dose-only effect; inactive means no such curve, though single readings can be large or run the other way; tested in mouse RAW 264.7 cells; further: nearly all actives have a fitted effect of over 55% in size
ClpP mod: qHTS Assay for Activators of ClpP. Potency, µM (highest dose often 57.5 µM). AID 651965, 2013. 1.9% of 340,000 active. purified B. subtilis ClpP, FRET peptide cleavage, 20 min. ATP-dependent Clp protease proteolytic subunit (Bacillus subtilis (strain 168)), P80244; active means well fitted falling curve with a large enough effect; inconclusive means small, poorly fitted or top-dose-only effect; inactive means no such curve, though single readings can be large or run the other way; further: the source files actives as falling curves though it sought activators and does not explain the sign; nearly all actives have a fitted effect of over 65% in size
Target sequence (P80244 whole entry, looked up): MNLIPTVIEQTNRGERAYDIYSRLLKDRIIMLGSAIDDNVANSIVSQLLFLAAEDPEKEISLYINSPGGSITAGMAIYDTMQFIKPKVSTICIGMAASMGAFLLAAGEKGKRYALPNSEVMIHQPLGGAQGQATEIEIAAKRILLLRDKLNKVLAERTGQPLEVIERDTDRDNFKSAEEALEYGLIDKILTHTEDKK
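FRET quenching reversal measured ClpP activation: 10 microg/mL B. subtilis ClpP at pH 8 with the FRET-FV decapeptide, read at 430 nm after 320 nm excitation. The 20-min minus 0-min signal was scaled between DMSO/no-enzyme wells and ADEP (5.8 microM final).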
TCR activator: T cell receptor activation; primary human leukocytes, anti-CD3, IL-2 HTRF, 48 h; Potency, µM (top dose mostly 9.22 µM), usual class: activators; 330,000 tested, under 10 active; AID 504894
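Using a-CD3 beads without co-stimulation, primary human leukocytes were exposed to compounds for 48 hr. An HTRF IL-2 kit measured the cytokine, with europium-to-d2 energy transfer producing emission at 665nm upon 320nm excitation.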
Sfp inh: inhibitors of Bacillus subtilis Sfp phosphopantetheinyl transferase. Potency, µM, usual class: inhibitors. AID 1490. Biochemical Sfp PPTase activity, qHTS. Q9F4F7. 3.5% of 310,000 active;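 further: the enzyme is Sfp with the accession as filed and its product quenches rhodamine fluorescence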
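With Hepes-Na pH 7.6 buffer containing 10 mM MgCl2, Sfp (15 nM) modified BHQ-2-YbbR (12.5 uM) using rhodamine-CoA (5 uM). Two reads 30 minutes apart at 525/598 nm yielded each well's rate.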
Each line names hits and unclear results; the compound was inactive in the other large screens; ! = not active in a repeat. Unless noted, the call rests on the fitted dose curve; in most records, active means well fitted curve in the direction sought with a large enough effect; inconclusive means small, poorly fitted or top-dose-only effect, or another doubt; inactive means no such curve, though single readings can be large; an effect the other way counts as inactive or inconclusive.

COc1ccc(NC(=O)N(Cc2cccs2)Cc2cc3cc4c(cc3[nH]c2=O)OCO4)cc1	none (no result: uPA generation, ClpP mod)
Cc1ccc(NC(=O)N(Cc2cccs2)Cc2cc3cc4c(cc3[nH]c2=O)OCO4)cc1	none (no result: uPA generation, ClpP mod)
COC(=O)Cc1n[nH]c(=S)[nH]c1=O	Sfp inh 17.8µM
CC(C)c1onc(C(=O)N2CCN(c3ccccc3)CC2)c1[N+](=O)[O-]	none
Cc1nc(SCc2cccc(F)c2)c2oc3ccccc3c2n1	Sfp inh 40µM
CCOC(=O)CCCc1sc(N)nc1-c1[nH]c(=O)[nH]c1C	Sfp inh 22.4µM
O=C(CC(NC(=O)c1ccccc1)c1ccccc1)OCc1nc(-c2cccc(Cl)c2)no1 (stereo not drawn)	none (no result: uPA generation, TCR activator, Sfp inh)
S=C(NCCN1CCOCC1)Nc1ccccc1Cl	none
COc1ccc(C(C)(O)c2nc(-c3cccc(F)c3)cs2)cc1 (stereo not drawn)	none (no result: uPA generation, TCR activator, Sfp inh)
O=S(=O)(/N=C(/NC(=S)Nc1ccccc1)c1ccccc1)c1ccc(Cl)cc1	Sfp inh 45µM (no result: ClpP mod)
CCN(CC)C(=O)c1ccc2nc3ccccc3nc2c1	none
CCOC(=O)COc1cccc2c(=O)n(CC(=O)NCCc3ccccc3)ccc12	none
O=c1oc2ccccc2cc1-c1ccccc1	none
COc1ccc(-c2cc(C(=O)OCC(=O)N(C)C)c3ccccc3n2)cc1	ClpP mod inconclusive
CCC(c1nnnn1Cc1ccc(OC)cc1)N(CCCO)Cc1cc2cc3c(cc2[nH]c1=O)OCO3 (stereo not drawn)	ClpP mod 22µM, Sfp inh inconclusive (no result: uPA generation)
O=c1c2ccccc2sc2nc(CCl)nn12	ClpP mod 15.8µM (no result: Sfp inh)
COc1ccc(C(CNC(=O)Cn2c(=O)oc3ccccc32)N(C)C)cc1 (stereo not drawn)	Sfp inh 20µM
COc1ccc(N(Cc2cc(=O)[nH]c3ccccc23)C(=O)c2ccco2)cc1	Sfp inh 56µM
COc1ccc(Nc2oc(-c3cccs3)nc2C#N)cc1	ClpP mod 14µM, Sfp inh inconclusive
COC(=O)c1ccccc1NC(=O)c1cccs1	none
COc1ccc(NC(=O)CC2C(=O)N(Cc3ccccc3)C(=S)N2CCN2CCOCC2)cc1 (stereo not drawn)	ClpP mod 8.9µM
CC1OC(OC2C(OC3C(O[C@H]4CC[C@]5(C)C6C=C[C@]78OC[C@@]9(CC[C@@H](C)[C@H](C)C97)[C@H](O)C[C@@]8(C)[C@]6(C)CC[C@H]5C4(C)C)OC(C)C(O)C3O)OC(CO)C(O)C2O)C(O)C(O)C1O (stereo partly drawn)	Sfp inh 79µM (no result: uPA generation, ClpP mod, TCR activator)
Cc1sc2ccccc2[n+]1CC(=O)O	Sfp inh 2µM (no result: ClpP mod)
N#Cc1ccc(COC(=O)CC(NC(N)=O)c2ccc(Cl)cc2)cc1 (stereo not drawn)	none (no result: ClpP mod)
COc1cc2[nH]c(=O)n(CCCC(=O)NCCc3ccccc3)c(=O)c2cc1OC	none
COc1ccc(-c2cc(C(=O)Oc3ccc([N+](=O)[O-])cc3)c3ccccc3n2)cc1	ClpP mod 28µM
CCN1/C(=C/c2sc(-c3ccccc3C)c[n+]2C)Sc2ccccc21	none (no result: uPA generation)
c1ccc2c(c1)c1c3n2CCNC3CCC1 (stereo not drawn)	Sfp inh 79µM
Cc1occc1-c1nnc(SCC(=O)c2cc3ccccc3oc2=O)o1	ClpP mod 28µM
COc1ccc(N=Nc2cc(C)ccc2O)cc1	uPA generation inconclusive
N#CC1=C(N)C(C#N)(C#N)C(c2ccc[nH]2)C2CCCC=C12 (stereo not drawn)	Sfp inh 56µM
COc1ccc(CNC(=O)c2cccc(-c3ccc(C)c4ccccc34)n2)cc1	ClpP mod 25µM
O=c1cc(-c2ccc(F)cc2)nc(SCc2nc(-c3ccc(Cl)cc3)no2)[nH]1	none (no result: uPA generation, TCR activator, Sfp inh)
CCn1c(CSc2nccn2C)nc2cc(C(=O)O)ccc21	Sfp inh 56.2µM
Oc1ccc(/C=N/N2CCN(C3c4ccccc4-c4ccccc43)CC2)cc1	none (no result: ClpP mod)
O=C(c1ccco1)N(CCC(c1ccccc1)c1ccco1)Cc1ccccc1 (stereo not drawn)	Sfp inh 50µM (no result: ClpP mod)
CC1CCCN(Cc2c(O)ccc3c2O/C(=C\c2ccco2)C3=O)C1 (stereo not drawn)	Sfp inh 35µM
CCOC(=O)c1[nH]c2ccc(OC)cc2c1NC(=O)NC(C)C	ClpP mod 18µM
CCNc1ncc2ncc(=O)n(C)c2n1	none (no result: uPA generation, ClpP mod, TCR activator)
Cc1ccc(CN(CC2CCCO2)C(=O)CN2C(=O)C(C(C)C)Oc3ccccc32)o1 (stereo not drawn)	Sfp inh 45µM (no result: uPA generation)
COc1ccc(OC)c(NC(=O)N2CCC(CN3CCCCC3)CC2)c1	none (no result: uPA generation, TCR activator, Sfp inh)
N#Cc1nc(-c2ccco2)oc1N1CCCC1	ClpP mod inconclusive
Fc1ccccc1Nc1n[nH]c(=S)s1	Sfp inh 50µM (no result: ClpP mod)
Cc1cccc2sc(NC(=O)Cn3c(C)csc3=O)nc12	none (no result: Sfp inh)
CC1CC(C)CN(c2oc(-c3ccco3)nc2C#N)C1 (stereo not drawn)	none
CCCCCCOc1ccc(NC(=O)CC2C(=O)N(CC)C(=S)N2Cc2ccco2)cc1 (stereo not drawn)	none
Cc1cc(NC(=O)COC(=O)c2n[nH]c3ccccc23)no1	ClpP mod 11µM
Cc1ccc(-n2c3c(c(=O)[nH]c2=O)C(NS(=O)(=O)c2ccc(C)cc2)(C(F)(F)F)C(=O)N3)cc1 (stereo not drawn)	none (no result: uPA generation)
O=C(CCCSc1ccccc1)Nc1nc(-c2ccco2)c(-c2ccco2)s1	ClpP mod inconclusive, TCR activator inconclusive, Sfp inh 16µM
Cc1ccc(CNC(=O)C(=O)NCC(c2cccs2)S(=O)(=O)c2cccs2)cc1 (stereo not drawn)	none (no result: uPA generation, TCR activator, Sfp inh)
CCOC(=O)c1c(C)[nH]c(CCC(=O)Nc2cc(C)cc(C)c2)c1C	none (no result: uPA generation, TCR activator, Sfp inh)
CC(=O)Nc1cccc(-c2csc(Nc3cc(C)ccn3)n2)c1	none
CCOC(=S)N/C(=N\S(=O)(=O)c1ccc(C)cc1)c1ccccc1	Sfp inh 22µM (no result: TCR activator)
CC(C)C(OC(=O)c1nsc(Cl)c1Cl)C(=O)NCC1CCCO1 (stereo not drawn)	none
Cc1ccc2[nH]c(=O)c(C(c3nnnn3C3CCCC3)N3CCCc4ccccc43)cc2c1 (stereo not drawn)	Sfp inh 8.9µM
O=C(C1CCCC1)N1CCN=C1SCc1cccc([N+](=O)[O-])c1	none (no result: ClpP mod)
Cc1nn(C(=O)c2ccc(Cl)cc2)c(C)c1S(=O)(=O)N1CCCCCC1	none (no result: uPA generation, TCR activator, Sfp inh)
Cc1ccc(SCC(=O)Nc2ccc3oc(-c4cccc(Cl)c4)nc3c2)cc1	none (no result: uPA generation, TCR activator, Sfp inh)
CCCCN(C(=O)Cc1ccc(S(=O)(=O)N2CCOCC2)s1)c1c(N)n(CC(C)C)c(=O)[nH]c1=O	none (no result: ClpP mod, Sfp inh)
COC(=O)c1[nH]c2cc(OC)ccc2c1N	ClpP mod inconclusive, Sfp inh 25µM
O=C(O)c1ccccc1C(c1ccccc1)c1ccccc1O (stereo not drawn)	none (no result: ClpP mod, Sfp inh)
Cc1nn(C(=O)c2c(F)cccc2F)c(C)c1S(=O)(=O)N1CCCCCC1	none (no result: uPA generation, TCR activator, Sfp inh)
NC1=NC(c2ccccc2C(F)(F)F)N(c2ccc(F)c(Cl)c2)C(N)=N1 (stereo not drawn)	none
Cc1ccccc1N(CC(=O)N/N=C/c1ccccc1Cl)C(=O)c1ccccc1	none
COc1ccc(CN2CCC2(C)C(=O)Nc2ccc(OC)c(OC)c2)cc1 (stereo not drawn)	none (no result: uPA generation, TCR activator, Sfp inh)
C[C@]12C[C@@](C)(C=C1/C=C/c1ccccc1)C(=O)C[C@H]2c1ccccc1	none (no result: uPA generation, ClpP mod, TCR activator)
S=c1[nH]nc(Nc2cccc3ccccc23)s1	Sfp inh 40µM (no result: ClpP mod)
CCN(CC(=O)NC(C)C)Cc1nc2sc3c(c2c(=O)[nH]1)CCC3	ClpP mod 13µM
